Among the data in PubChem BioAssay (NCI) are growth values, retold here.

Common to all, as to experiment: NCI-60 one-dose screen, 48 h (100 = growth as untreated, 0 = no growth, -100 = all killed)
One experiment concerns NCI-H226 lung. As to conditions: 10 µM.
Another experiment concerns NCI-H322M lung. As to conditions: 10 µM unless noted.
The test system of a further experiment is HOP-62 NSCLC. As to conditions: 10 µM unless noted.
The next experiment concerns NCI-H460 lung. As to conditions: 10 µM unless noted.
For a further experiment, the system named is HOP-92 NSCLC. As to conditions: 10 µM unless noted.
The subject of another experiment is NCI-H522 lung. As to conditions: 10 µM.
The test system of the next experiment is A549/ATCC NSCLC. As to conditions: 10 µM unless noted.
For the next experiment, the system named is COLO 205 colon. As to conditions: 10 µM unless noted.
In the next experiment the test system is 786-0 renal. As to conditions: 10 µM unless noted.

SMILES strings stand for the structures. The panel holds about 83,000 compounds, 20% with a hit somewhere; the sample as a whole holds those more often.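 The test compound was applied at a single concentration to cells in 96-well plates for 48 hours, and percent growth was recorded.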 A number with no mark means an inactive call. Calls of active or inactive are those of the source. How the source made its calls: active means growth percent below 10; inactive means the rest.

On to `NC1=NC(c2ccccc2OS(=O)(=O)c2ccc(Br)cc2)n2c(nc3ccccc32)N1` (stereo not given), for which the growth is 102% in the experiment with NCI-H226 lung; 101% in the experiment on NCI-H322M lung; 75.2% with HOP-62 NSCLC; 97.6% with NCI-H460 lung; -1.3% (active) in the experiment on HOP-92 NSCLC; 82% in the experiment with NCI-H522 lung. The growth was 95.9% in the experiment with A549/ATCC NSCLC and 91.8% in the experiment on COLO 205 colon.

Turning to `COc1ccc(-c2nn(-c3ccc(NC(=O)c4ccc(Cl)c(Cl)c4)cc3)cc2-c2ccncc2)cc1Cl`, the growth with NCI-H226 lung is 75.8%; with NCI-H322M lung, 69.1%; in the experiment with HOP-62 NSCLC, 6.02% (active); with NCI-H460 lung, 20.6%; in the experiment with HOP-92 NSCLC it was 37.1%; in the experiment with NCI-H522 lung, 54.3%. For the same compound, the growth is 42.7% in the experiment on A549/ATCC NSCLC, -33% (active) in the experiment on 786-0 renal and -27.2% (active) with COLO 205 colon.

Consider `Cc1ccc(C(=O)Nc2ccccc2N)cc1`, for which the growth with NCI-H226 lung is 74.5%; in the experiment with NCI-H322M lung it was 71.6%; with HOP-62 NSCLC, 92.2%; with NCI-H460 lung, 66%; in the experiment with NCI-H522 lung, 70%; with A549/ATCC NSCLC, 90.8%. Besides, the growth in the experiment with 786-0 renal was 75.4%; with COLO 205 colon it was 94.6%.

With `CCSc1nnc2c3cc(Br)ccc3n(C)c2n1`, the growth in the experiment on NCI-H226 lung was 93.6%; in the experiment with NCI-H322M lung it was 101%; in the experiment with HOP-62 NSCLC, 82.7%; in the experiment with NCI-H460 lung, 102%; with NCI-H522 lung, 99.5%; in the experiment with A549/ATCC NSCLC, 102%. The growth in the experiment with 786-0 renal and with COLO 205 colon was 102% each time.

As for `Cc1ccc2c(c1)c(Sc1ccc(C(=O)NO)cc1)c1n2CN(C)CC1`, the growth with NCI-H226 lung is -0.932% (active); with NCI-H322M lung it was 31.1%; in the experiment on HOP-62 NSCLC, 33.7%; in the experiment on NCI-H460 lung it was 7.16% (active); with HOP-92 NSCLC, 27.9%; in the experiment on A549/ATCC NSCLC, 1.5% (active). Besides, the results for the growth with 786-0 renal and with COLO 205 colon were 37.7% and 14.1%, respectively.

For the compound `CN1CCc2cccc3c2C1Cc1ccc(O)c(O)c1-3` (stereo not given), the growth with NCI-H226 lung was 80.8%; in the experiment on NCI-H322M lung, 109%; with HOP-62 NSCLC it was 87.8%; with NCI-H460 lung it was 111%; in the experiment on HOP-92 NSCLC, 106%; in the experiment with NCI-H522 lung, 39.5%. Also, the growth is 95.6% with A549/ATCC NSCLC, 86.2% in the experiment with 786-0 renal and 90.5% with COLO 205 colon.

Take `COc1ccc(/C=C2\CN(Cc3cn(CCCNc4ccnc5cc(Cl)ccc45)nn3)C/C(=C\c3ccc(OC)c(OC)c3)C2=O)cc1OC`: the growth in the experiment with NCI-H226 lung was -52.4% (active); with NCI-H322M lung, 22.7%; with HOP-62 NSCLC it was -1.63% (active); with NCI-H460 lung it was -5.13% (active); with HOP-92 NSCLC it was 25.5%; in the experiment with NCI-H522 lung, 0.468% (active). For the same compound, the growth with A549/ATCC NSCLC was 5.33% (active); in the experiment on 786-0 renal, -1.83% (active); in the experiment with COLO 205 colon, 1.93% (active).

Regarding `CC1=C(C/C=C(\C)CCC[C@H](C)CCC[C@H](C)CCCC(C)C)C(=O)c2ccccc2C1=O`, the growth is 110% in the experiment with NCI-H226 lung; 103% with NCI-H322M lung; 115% in the experiment on HOP-62 NSCLC; 114% with NCI-H460 lung; 111% with HOP-92 NSCLC; 107% with NCI-H522 lung. Also, the growth is 103% in the experiment on A549/ATCC NSCLC, 103% in the experiment with 786-0 renal and 110% with COLO 205 colon.

`C[C@@H](Oc1cc(-c2cnn(C3CC4(CCCNC4)C3)c2)cnc1N)c1c(Cl)ccc(F)c1Cl` (stereo not given in full): the growth was 58.8% with NCI-H226 lung; 58.9% in the experiment on NCI-H322M lung; 54% in the experiment with HOP-62 NSCLC; 0.489% (active) in the experiment with NCI-H460 lung; -7.41% (active) in the experiment on HOP-92 NSCLC; 23.6% in the experiment with NCI-H522 lung. Further, the growth in the experiment on A549/ATCC NSCLC is 16.6%; with 786-0 renal it was 25.2%; in the experiment on COLO 205 colon, -30.9% (active).

On to `COc1cc(C2C3=C(COC3=O)N(CCO)c3cc4c(cc32)OCO4)cc(OC)c1O` (stereo not given), for which the growth in the experiment with NCI-H226 lung was 61.7%; in the experiment on NCI-H322M lung, 52.5%; in the experiment with HOP-62 NSCLC it was 41.7%; with NCI-H460 lung, 16.1%; in the experiment with HOP-92 NSCLC it was 66%; with NCI-H522 lung, -40.7% (active). Also, the results for the growth in the experiment on A549/ATCC NSCLC, with 786-0 renal and in the experiment on COLO 205 colon were 52.1%, 20% and 7.23% (active), respectively.

As to `COc1ccc(-c2nc3sc(C)cn3c2/C=C/C(=O)c2cc(OC)c(OC)c(OC)c2)cc1`, the growth was 76.9% in the experiment with NCI-H226 lung; 76.1% with NCI-H322M lung; 90.1% in the experiment on HOP-62 NSCLC; 50.5% with NCI-H460 lung; 46.2% in the experiment with HOP-92 NSCLC; 37.8% in the experiment with NCI-H522 lung. In addition, the growth was 57.1% with A549/ATCC NSCLC, 48.2% with 786-0 renal and 67.9% with COLO 205 colon.

On to `COc1ccc2c(c1)c(=O)oc1c(C)c(OCC(C)=O)ccc12`, for which the growth in the experiment with NCI-H226 lung is 104%; in the experiment on NCI-H322M lung it was 105%; in the experiment with HOP-62 NSCLC, 118%; in the experiment with NCI-H460 lung it was 103%; in the experiment with NCI-H522 lung it was 89.7%; with A549/ATCC NSCLC it was 85.1%. Also, the values for the growth in the experiment with 786-0 renal and with COLO 205 colon were 101% and 128%, respectively.

In the case of `COc1ccc(C(=O)COc2cccc(/C=C3\CSc4ccc(C)cc4C3=O)c2)cc1`, the growth with NCI-H226 lung was 77.7%; with NCI-H322M lung it was 104%; in the experiment on HOP-62 NSCLC, 104%; in the experiment with NCI-H460 lung it was 104%; in the experiment on HOP-92 NSCLC it was 98.5%; with NCI-H522 lung it was 45.8%. Further, the growth with A549/ATCC NSCLC was 96%; in the experiment on 786-0 renal it was 100%; with COLO 205 colon, 116%.

For `CC(C)N1CCN(c2ccc(OC[C@H]3CO[C@](Cn4cncn4)(c4ccc(Cl)cc4Cl)O3)cc2)CC1`, the growth in the experiment with NCI-H226 lung is 93.6%; in the experiment with NCI-H322M lung it was 106%; in the experiment on HOP-62 NSCLC it was 81%; in the experiment on NCI-H460 lung, 103%; in the experiment with HOP-92 NSCLC it was 71.2%; in the experiment on NCI-H522 lung, 78%. The values for the growth with A549/ATCC NSCLC, in the experiment on 786-0 renal and in the experiment with COLO 205 colon were 89.6%, 99.2% and 62.9%, respectively.

Consider `O=C1/C(=C/c2ccc(Cl)cc2)CN(Cc2cn(CCCNc3ccnc4cc(Cl)ccc34)nn2)C/C1=C\c1ccc(Cl)cc1`, for which the growth in the experiment with NCI-H226 lung was -81.4% (active); in the experiment on NCI-H322M lung it was -28.9% (active); with HOP-62 NSCLC it was -69.4% (active); with NCI-H460 lung, -67.6% (active); in the experiment with HOP-92 NSCLC, -65.3% (active); in the experiment with NCI-H522 lung, -92.8% (active). For the same compound, the growth is -62.9% (active) with A549/ATCC NSCLC, -74.4% (active) in the experiment with 786-0 renal and -61.3% (active) in the experiment on COLO 205 colon.
